Screening results as filed in PubChem.
Tau fluor counter: counter-screen for tau fibril formation inhibitors; Potency, µM (highest dose often 57.7 µM), for inactives: at the top dose activity change, negative = decrease; tau K18 P301L Alexa594 fluorescence, heparin fibrillization; actives 0.93% (n = 280,000); also: nearly all actives have a fitted effect of over 55% in size
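Human K18 P301L tau (15 uM unlabeled plus 0.24 uM Alexa 594-labeled, final) in 100 mM sodium acetate pH 7 was mixed with compound and 20 uM heparin and incubated 6 hr at 37 C.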
VP16 counter: inhibits Gal4-VP16 luciferase reporter, ROR gamma counter-screen | actives 3.5% (n = 310,000) | Potency, µM (top dose mostly 53.6 µM), for inactives: top-dose activity, negative = inhibition, usual class: inhibitors | Drosophila S2 Gal4-VP16 UAS-luciferase, luminescence, 20 h;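 also: Gal4-VP16 expression switched on by copper sulfate through the metallothionein promoter; nearly all actives have a fitted effect of over 50% in size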
Tau ThT inhib: blocks human tau fibril formation measured by thioflavin T | recombinant tau K18 P301L, heparin-induced fibrillization, ThT fluorescence | actives 2.1% (n = 270,000) | AID 1460 | P10636 | Potency, µM (titrated, usually from 57.4 µM), without a hit: at the highest dose activity, negative = inhibition, hits mostly inhibitors; also: nearly all actives have a fitted effect of over 55% in size
Target sequence (P10636 561-689 P618L limits assumed): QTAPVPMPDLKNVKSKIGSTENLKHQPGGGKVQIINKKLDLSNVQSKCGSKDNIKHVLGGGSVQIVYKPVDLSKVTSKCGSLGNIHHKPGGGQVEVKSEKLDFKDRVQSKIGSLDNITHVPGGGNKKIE
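Fibril formation assay: tau K18 P301L at 15 uM with trace Alexa 594 label, heparin inducer 20 uM, pH 7 sodium acetate buffer, 37 C for 6 hr; endpoint ThT signal.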
RORgamma inh: inhibitors of mouse ROR gamma transcriptional activity; Potency, µM (titrated, usually from 53.6 µM), for inactives: at the top dose activity change, negative = inhibition, hits mostly inhibitors; Drosophila S2 Gal4-RORgamma UAS-luciferase reporter, 20 h; AID 2551; P51450; actives 5.4% (n = 310,000); also: nearly all actives have a fitted effect of over 60% in size
Target sequence (P51450 whole entry, looked up, the tested form may be a part): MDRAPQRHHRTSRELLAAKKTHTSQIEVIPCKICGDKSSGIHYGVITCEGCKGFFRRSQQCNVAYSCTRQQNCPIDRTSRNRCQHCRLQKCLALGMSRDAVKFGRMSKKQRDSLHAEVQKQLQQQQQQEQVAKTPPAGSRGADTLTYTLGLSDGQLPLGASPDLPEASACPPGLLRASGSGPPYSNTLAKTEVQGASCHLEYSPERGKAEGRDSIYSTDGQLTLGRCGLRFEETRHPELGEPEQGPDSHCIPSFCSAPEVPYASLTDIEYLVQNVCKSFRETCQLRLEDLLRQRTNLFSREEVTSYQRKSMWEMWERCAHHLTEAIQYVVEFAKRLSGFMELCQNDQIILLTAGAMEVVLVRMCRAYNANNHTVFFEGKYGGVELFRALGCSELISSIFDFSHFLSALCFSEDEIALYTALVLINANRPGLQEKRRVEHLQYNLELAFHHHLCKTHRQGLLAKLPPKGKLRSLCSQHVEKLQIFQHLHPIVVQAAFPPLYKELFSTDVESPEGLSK
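Stable Schneider cell line, Gal4 DNA-binding domain fused to ROR gamma, UAS-luciferase. Cmpd 1 hr RT → CuSO4 700 uM final → 20 hr RT → luciferase reagent 10 min → luminescence.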
Tau FP inhib: blocks human tau fibril formation measured by polarization; P10636; K18 P301L tau heparin fibrillization, Alexa594 FP, 6 h; Potency, µM (doses to about 57.7 µM), for inactives: at the top dose activity, negative = inhibition, most hits filed as inhibitors; actives 0.39% (n = 280,000); AID 1468; also: nearly all actives have a fitted effect of over 55% in size
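Steps: dispense K18 P301L tau (15 uM plus 0.24 uM Alexa 594 tracer, final) in pH 7 sodium acetate; add compound; add heparin (20 uM final); incubate 6 hr, 37 C; add ThT (30 uM final); after 1 hr ambient, read FP.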
* hit, by the source's call; ? = inconclusive; · = no result shown; ! = not confirmed by another sample; [ ] = dose if it differs, or a comment. Sampled rows, rich in hits. Any-hit rate of the full collection: about 7.3%. Calls follow the shape of the dose curve; as a rule, active = well fitted curve in the direction sought with a large enough effect; inconclusive = small, poorly fitted or top-dose-only effect, or another doubt; inactive = no such curve, though single readings can be large; an effect the other way counts as inactive or inconclusive. % is scaled to controls: 0 for no effect and ±100 for the full control effect; potency is read from the fitted curve at half-maximal effect.

SMILES	Tau fluor counter	VP16 counter	Tau ThT inhib	RORgamma inh	Tau FP inhib
Cc1ccc(-c2nc(Nc3ccc(O)cc3)c3ccccc3n2)cc1	·	1%	·	-13%	·
COc1ccc(N2CC(NC(=O)c3ccc4c(c3)OCO4)CC2=O)cc1OC (configuration not stated)	-2%	·	-4%	·	-5%
O=C(CNc1ccccc1)N/N=C/c1ccc2c(c1)OCO2	-13%	5%	?	35%	6%
O=C(NNC(=S)NC(=O)c1cccs1)c1ccc(NC(=O)c2ccccc2)cc1	-20%	6.3µM*	?	4.5µM*	3%
CCOC(=O)c1nnc(-c2ccc(C)cc2)nc1Sc1ccccc1Cl	-13%	-17%	?	27%	-7%
Cc1ccc(OCC(=O)N/N=C\c2c(C)[nH]n(-c3ccccc3)c2=O)c([N+](=O)[O-])c1	-22%	0.56µM*	?	0.5µM*	11%
COc1cc(C(=O)O/N=C2/C=CC(=O)C(C)=C2C)cc(OC)c1OC	-11%	4.5µM*	?	3.5µM*	-5%
Cc1onc(-c2ccccc2Cl)c1C(=O)N(C)C1CCCCC1	2%	2.5µM*	4%	-14%	6%
Cc1c(Cl)cccc1NC(=O)CSc1nncn1-c1ccccn1	·	2%	·	-14%	·
O=C(O)/C=C/c1ccc([N+](=O)[O-])o1	-4%	-5%	-7%	11µM*	-3%
O=C(COC(=O)C12CC3CC(CC(C3)C1)C2)NCCc1ccccc1	-13%	8%	-15%	3%	7%
C=CCn1c(C)cc(C(=O)Cn2nc(C(=O)O)c3ccccc3c2=O)c1C	-6%	?	-16%	16µM*	7%
CNCCCC12CCC(c3ccccc31)c1ccccc12	-11%	?	-13%	10µM*!	6%
O=c1cc(-c2ccc(O)c(O)c2)oc2cc(OC3OC(CO)C(O)C(O)C3O)cc(O)c12 (configuration not stated)	?	0%	?	28%	-8%
Nc1c(Cl)ncnc1NCCc1ccc(O)cc1	-7%	7.9µM*	-14%	-4%	8%
O=C(Nc1ccccc1-c1nc2ccccc2[nH]1)c1ccc(S(=O)(=O)N2CCCCC2)cc1	?	-4%	6%	-14%	13µM*
Cc1cc(C)c(C(=O)Nn2c(C)nc3ccccc3c2=O)cc1C	·	4%	·	6%	·
CC1CCN(S(=O)(=O)c2ccc3[nH]ccc3c2)CC1	-11%	·	2%	·	2%
CCn1c(=O)c2sccc2n(Cc2ccc(C)cc2)c1=O	·	5%	·	-17%	·
Cc1ccc(CN(C(=O)c2ccc([N+](=O)[O-])cc2)C2CCS(=O)(=O)C2)o1 (configuration not stated)	·	-5%	·	0%	·
Cc1ccc(C(=O)/C=C/c2cn(CC(O)CN3CCCCCC3)c3ccccc23)cc1 (configuration not stated)	?	·	13µM*	·	-21%
COc1ccc(Nc2nc3ccccc3c(=O)[nH]2)cc1	-17%	-2%	·	20%	6%
COc1ccc(NC(=O)c2nc3ccccc3s2)cc1	-15%	?	?	-41%	-3%
COc1ccc(NC(=O)C2=C(C)Nc3ncnn3C2c2ccc[nH]2)cc1 (configuration not stated)	-11%	·	-4%	·	1%
Cc1csc2c(N3CCN(C(=O)Nc4ccc(OC(F)(F)F)cc4)CC3)ncnc12	-20%	13µM*	?	?	?
SMILES	Tau fluor counter	VP16 counter	Tau ThT inhib	RORgamma inh	Tau FP inhib
Cc1ccccc1NC(=S)N/N=C/C(C)c1ccccc1 (configuration not stated)	-11%	8.9µM*	?	1.8µM*	7%
COc1ccc(/C=C/C(=O)NC(=S)Nc2ccccc2C(=O)NC2CCCCC2)cc1	-10%	-11%	-10%	14µM*	-7%
Cc1ccc(Cl)cc1-n1ncc2c(Nc3ccc4c(c3)OCCO4)ncnc21	?	·	-4%	·	12%
CC1(C(=O)Nc2ncc(Cc3ccc(Br)cc3)s2)Cc2ccccc2C(=O)O1 (configuration not stated)	-21%	·	-5%	·	-17%
CC(=O)N1CCN(c2cc(N3CCCC3)c(F)cc2[N+](=O)[O-])CC1	-13%	-3%	?	0%	-18%
S=c1[nH]nc(-c2ccccc2)n1/N=C/c1ccc(-c2ccccc2Cl)o1	-27%	?	-12%	4.5µM*	-10%
NS(=O)(=O)c1ccc(NC(CNS(=O)(=O)c2ccccc2)c2ccccc2)cc1 (configuration not stated)	-18%	-5%	3%	37%	-3%
COc1ccccc1NC(=S)NCc1ccc2c(c1)OCO2	1%	?	1%	18µM*	-6%
COc1ccc(C(=O)NC(=S)Nc2ccc(N3CCCC3)cc2)cc1	-22%	7.1µM*	?	2µM*	2%
O=S(=O)(c1cccc(F)c1)N1CCC(c2nc3ccccc3s2)CC1	-3%	·	-6%	·	-13%
Cc1cc(OC(C)C(=O)N(Cc2ccco2)Cc2ccco2)cc(C)c1Cl (configuration not stated)	-24%	·	?	·	5%
CC(=O)O[C@@H]1CC(C)=C2[C@H]1[C@H](C)CC[C@H]2/C=C(\C)C(=O)O	·	9%	·	-10%	·
S=C(NCc1ccco1)N1CCN(C(c2ccccc2)c2ccccc2)CC1	-27%	?	-15%	13µM*	-8%
CCOC(=O)c1ccc2c(c1)N(Cc1cccc([N+](=O)[O-])c1)C(=O)c1ccccc1S2	-26%	·	-1%	·	-1%
COc1cc(-c2nc(-c3ccccc3)c(-c3ccc(F)cc3)[nH]2)cc2c1OCO2	?	-5%	-1%	-1%	6%
COc1ccc(N2CCC(CNC(=O)Nc3ccc(OC)cc3OC)C2)cc1 (configuration not stated)	?	-1%	14µM*	0%	-6%
CCCCn1nnc(NC(=O)COc2ccc(Cl)c(C)c2)n1	-13%	0%	-12%	5%	-5%
C[C@H](N)CCCC(C)(C)O	·	-5%[17 µM]	·	-2%[16.9 µM]	·
Cc1ccc(N=Cc2cc(Br)cc(Cl)c2O)cc1	-11%	0%	18µM*	11µM*	?
Fc1ccc(NC(=S)N/N=C/c2cccc(Br)c2)c(F)c1	-17%	2.5µM*	-6%	0.71µM*	0%
O=[N+]([O-])c1cccc2ccc(/C=C/c3ccc(Cl)cc3)nc12	-7%	-11%	-3%	-10%	-7%
CCOCCCNC(=S)NC1CC2CCC(C1)N2Cc1ccccc1 (configuration not stated)	9%	4%	1%	-31%	8%
CC(=O)N1C(=O)/C(=C2\SC(=S)N(NS(=O)(=O)c3ccc(C)cc3)C2=O)c2ccccc21	?	-1%	14µM*	5%	?
COc1ccc(C(=O)NC2CCCc3c2cnn3-c2ccccc2F)cc1OC (configuration not stated)	·	2.5µM*	·	?	·
COCCNC(=O)C(c1cccs1)N(C(=O)Cn1nnc2ccccc21)c1ccccc1 (configuration not stated)	16%	·	12%	3%[0.365 µM]	6%
COc1ccc(O[C@H]2C=C[C@@H](c3ccccc3)O[C@H]2COC(=O)CC/C(C)=N\O[C@@H](C)c2cn([C@H](CO)Cc3ccccc3)nn2)cc1	-16%[11.6 µM]	-2%[10 µM]	-14%[11.5 µM]	0%[10 µM]	3%[11.6 µM]
